The values that follow come from PubChem BioAssay (EPA / NIEHS).

Calls of active or inactive are those of the source. How the source made its calls: active means hit-call score of the fitted dose curve at least 0.9, where 1 is the maximum; inactive means score below 0.9.

This assay concerns TTR (gene 7276). As to the kind of experiment: CCTE_GLTED_hTTR_0.125uM: CCTE's human Transthyretin (hTTR) Inhibition Assay, with 0.125uM TTR, Great Lakes Toxicology and Ecology Division (GLTED) Lab (AID 2284431).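 Further: hits lower the fluorescence signal relative to DMSO baseline.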 The method in brief:
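Activity is defined as decreased ANSA fluorescence (ex 380, em 475) from human transthyretin, 0.125uM, following 2-hour chemical exposure in a cell-free setup, with DMSO as baseline.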
For the molecule `CCCCCCCOC(=O)c1ccc(O)cc1`, the AC50 (commonly the concentration at which the activity in the assay is half-maximal) was 1.42 µM (active).

For the molecule `CCCCCCCCCCCC(=O)N(C)CC(=O)O`, the AC50 is 21.4 µM (active).

Turning to `Oc1ccc(-c2ccccc2)c(Cl)c1`, the AC50 is 0.0353 µM (active).

As to `CC1=NN(c2ccc(S(=O)(=O)O)cc2)C(=O)C1N=Nc1ccccc1` (stereo unspecified), the AC50 is 5.69 µM (active).

With `O=S(=O)(O)c1ccc(N=Nc2c(O)ccc3ccccc23)cc1`, the AC50 is 0.258 µM (active).

Regarding `Cc1ccc(C)c(OCCCC(C)(C)C(=O)O)c1`, the concentration at half-maximal activity (AC50) was 0.499 µM (active).

As for `O=C(OCCc1ccccc1)c1ccccc1`, the AC50 is 20.9 µM (active).

For the molecule `COc1ccc(C(=O)c2ccccc2)c(O)c1`, the half-maximal activity concentration (AC50) was 6.35 µM (active).

For the molecule `Oc1ccccc1Cc1ccccc1O`, the AC50 is 3.62 µM (active).

As to `O=C(OCc1ccccc1)c1ccc(O)cc1`, the AC50 is 0.322 µM (active).

Take `CCCCCCCCCCCCc1ccc(O)cc1`: the half-maximal activity concentration (AC50) is 1.62 µM (active).

As to `COc1ccc(-c2coc3cc(O)cc(O)c3c2=O)cc1`, the AC50 was 0.335 µM (active).

As to `CCCCCCOc1ccc(N)cc1`, the AC50 was 21.2 µM (active).

As to `CC(C)(c1ccccc1)c1ccc(Nc2ccc(C(C)(C)c3ccccc3)cc2)cc1`, the half-maximal activity concentration (AC50) was 20.2 µM (active).

In the case of `O=C(Oc1ccccc1)c1ccccc1O`, the concentration at half-maximal activity (AC50) was 4.91 µM (active).

For `CCCCCC[C@@H](O)C/C=C\CCCCCCCC(=O)OCC(O)CO` (stereo partly specified), the AC50 is 13.5 µM (active).
